Assay results reported in PubChem BioAssay (Tox21).
Several values for one entry are separate records, joined by “and”; a condition that tells them apart may be missing. Equal entries are not always repeated. Inconclusive results are not listed. A call without a number means that no potency is given here. Some compounds were tested as several samples or in several runs, with calls that do not always agree. Activity calls are given as the source filed them. Unless noted, the call rests on the fitted dose curve.

Legend:
[1] = target: Gonadotropin-releasing hormone receptor (Homo sapiens) (UniProt P30968); assay: Human gonadotropin-releasing hormone receptor (GnRHR) small molecule agonists, calcium flux assay in GnRHR-HEK293 cells (AID 1920063); further: nearly all actives have a fitted effect of over 35% in size
Summary of the method: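 GnRHR-HEK293, 1500 cells/well, 18 h 37 C/5% CO2; Ca dye 1 h 37 C; cpd pinned (DMSO), agonist mode; kinetic FL 480/540, 3 min, 1 s reads; 15 conc, n=3.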

[2] = target: KiSS-1 receptor (Homo sapiens) (UniProt Q969F8); assay: Human kisspeptin (KISS1R) small molecule agonists, calcium flux assay in KISS1R-HEK293 cells (AID 1920064; active means well fitted activation curve with a large enough effect in the repeat runs)
Summary of the method: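 Stable human KISS1R HEK293 line; 18 h plating, 37 C/5% CO2; calcium dye 1 h 37 C; compound pin transfer; kinetic fluorescence Ex/Em 480/540, 3 min.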

[3] = G protein-coupled receptor (GPCR) small molecule agonists, calcium flux assay: HEK293 wild type cell line counter screen (AID 1920065)
Summary of the method: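 Kinetic fluorescence at Ex/Em 480/540, recorded every second over 3 min, served as the read-out after compound addition. Each compound was tested at 15 concentrations in triplicate on cells pre-loaded with calcium dye for 1 h.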

[4] = p53 small molecule agonists, cell-based qHTS assay with human liver microsomes (AID 1963577);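 further: p53 response element beta-lactamase reporter cells with liver microsomes plus NADPH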
Summary of the method: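 HLM-supplemented p53RE-bla reporter assay: 16 h compound exposure at 37 C, microsomes and NADPH each 0.5 mg/mL final, read by fluorescence intensity.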

[5] = p53 small molecule agonists, cell-based qHTS assay with rat liver microsomes (AID 1963578)
Summary of the method: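 Quantitative HTS of the Tox21 10K library: p53RE-bla cells, rat liver microsomes plus NADPH at 0.5 mg/mL final each, 16 h at 37 C, beta-lactamase fluorescence detection.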

[6] = p53 small molecule agonists, cell-based qHTS assay with human liver microsomes: qHTS cell viability counter screen (AID 1963579); further: nearly all actives have a fitted effect of over 45% in size
Summary of the method: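 Viability of p53RE-bla cells is measured as CellTiter-Glo luminescence following a 16 h, 37 C incubation with compound, liver microsomes from human donors and NADPH.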

[7] = p53 small molecule agonists, cell-based qHTS assay with rat liver microsomes: qHTS cell viability counter screen (AID 1963580); further: nearly all actives have a fitted effect of over 45% in size; further: potency means the concentration at half of the fitted maximal effect
Summary of the method: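 Viability is assessed in parallel with the p53 reporter read: HCT-116 p53RE-bla cells receive compounds plus rat microsomes and NADPH (0.5 mg/mL final apiece), incubate 16 h at 37 C, and then CellTiter-Glo luminescence is recorded.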

[8] = p53 small molecule agonists, cell-based qHTS assay: qHTS cell viability counter screen (AID 1963581); further: nearly all actives have a fitted effect of over 45% in size
Summary of the method: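 HCT-116 p53RE-bla cells, 4,000/well, plated 5 h before compound pin transfer; 16 h at 37 C; bla substrate 2 h RT; then CellTiter-Glo, 30 min RT, luminescence.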

[9] = p53 small molecule agonists, cell-based qHTS assay (AID 1963582; active means well fitted activation curve with a large enough effect in the signal ratio in the repeat runs, not every such curve was filed as active; the % refers to the signal ratio)
Summary of the method: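 Reporter line: p53RE-bla. Pre-incubation 5 h, 37 C, 5% CO2; compound (DMSO, pin tool) 16 h, 37 C; B/G FRET substrate 2 h RT; fluorescence intensity read.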

[10] = target: 5-hydroxytryptamine receptor 2A (Homo sapiens) (UniProt P28223); assay: 5-hydroxytryptamine receptor 2A (HTR2A) small molecule antagonists, cell-based qHTS assay (AID 1963586); further: nearly all actives have a fitted effect of over 45% in size
Summary of the method: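 Antagonist-mode intracellular calcium assay: DOI (4 nM) added after 5 min compound pre-incubation at room temperature to dye-loaded HTR2A-CHO cells. Fluorescence followed for 3 min, sampled every second.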

[11] = target: 5-hydroxytryptamine receptor 2A (Homo sapiens) (UniProt P28223); assay: 5-hydroxytryptamine receptor 2A (HTR2A) small molecule agonists, cell-based qHTS assay (AID 1963587); further: nearly all actives have a fitted effect of over 30% in size
Summary of the method: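 CHO cells stably expressing human HTR2A, plated 18 h, loaded with calcium dye 1 h at 37 C. Agonist mode: compounds added and intracellular calcium fluorescence recorded kinetically for 2 min at 1 sec intervals.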

[12] = target: Muscarinic acetylcholine receptor M1 (Homo sapiens) (UniProt P11229); assay: Cholinergic receptor muscarinic 1 (CHRM1) small molecule antagonists, cell-based qHTS assay (AID 1963588); further: nearly all actives have a fitted effect of over 40% in size; further: potency means the concentration at half of the fitted maximal effect
Summary of the method: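 CHRM1-CHO calcium-flux assay, antagonist mode. Cells were seeded 18 h, dye-loaded 1 h at 37 C and given compound for 5 min at RT, then acetylcholine was added at 50nM. FDSS fluorescence was read 3 min; 15 concentrations, three runs.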

[13] = target: Muscarinic acetylcholine receptor M1 (Homo sapiens) (UniProt P11229); assay: Cholinergic receptor muscarinic 1 (CHRM1) small molecule agonists, cell-based qHTS assay (AID 1963589); further: nearly all actives have a fitted effect of over 35% in size
Summary of the method: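 Human M1 in stable CHO line; 18 h plating, 1 h dye load 37 C; cpd added (agonist mode); Ca2+ fluorescence kinetic read, 1 s intervals; 15 conc, 3 runs.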

[14] = cAMP Responsive Elements (CRE) small molecule agonists, cell-based qHTS assay (AID 1963590)
Summary of the method: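 HEK 293T CRE-bla, 2,000 cells/well, 18 h preincubation 37 C/5% CO2; cpds (DMSO) pinned, 3 h; LiveBLAzer B/G FRET substrate, 2 h RT.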

[15] = cAMP Responsive Elements (CRE) small molecule antagonists, cell-based qHTS assay (AID 1963591; active means well fitted inhibition curve with a large enough effect in the signal ratio in the repeat runs, not every such curve was filed as active; the % refers to the signal ratio)
Summary of the method: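 Beta-lactamase reporter read by FRET substrate (LiveBLAzer B/G) after 2 h at room temperature. CRE-bla HEK293T cells had received compound plus 0.25 uM (final) NKH477 for 3 h at 37 °C.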

[16] = target: Beta-2 adrenergic receptor (Homo sapiens) (UniProt P07550); assay: Adrenergic beta2 receptor (ADRB2) small molecule antagonists, cell-based qHTS assay (AID 1963592); further: series mostly up to about 92 µM; nearly all actives have a fitted effect of over 50% in size
Summary of the method: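 Cells (CHO, stable ADRB2 overexpression) incubated 18-20hr at 37C; compounds added from DMSO; agonist mix (1nM isoproterenol, 100uM IBMX, 25uM Ro-20-1724) added; 0.5hr RT; d2-cAMP and anti-cAMP-cryptate added; 1hr RT; 665/615 nm read.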

[17] = target: D(2) dopamine receptor (Homo sapiens) (UniProt P14416); assay: Dopamine D2 receptor (DRD2) small molecule agonists, cell-based qHTS assay (AID 1963594); further: nearly all actives have a fitted effect of over 35% in size
Summary of the method: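 HEK293 cells stably expressing human DRD2, pre-treated with PDE inhibitor Ro20-1724 (0.1 mM final) and compound 10 min at room temperature, then stimulated with NKH477 (200nM […]) for 30 min. cAMP read by HTRF (665/620 nm).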

[18] = target: D(2) dopamine receptor (Homo sapiens) (UniProt P14416); assay: Dopamine D2 receptor (DRD2) small molecule antagonists, cell-based qHTS assay (AID 1963595; active means well fitted inhibition curve with a large enough effect in the signal ratio in the repeat runs, with a control signal flat; the % refers to the signal ratio)
Summary of the method: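 HTRF cAMP read-out at 665 and 620 nm emission (340 nm excitation). Antagonist mode: compounds were tested against 12 nM quinpirole in DRD2-HEK293 cells, with 200 nM NKH477 raising cAMP and 0.1 mM Ro20-1724 blocking its breakdown.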

[19] = target: Beta-2 adrenergic receptor (Homo sapiens) (UniProt P07550); assay: Adrenergic beta2 receptor (ADRB2) small molecule agonists, cell-based qHTS assay (AID 1963593);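 further: CHO cells stably overexpressing human ADRB2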
Summary of the method: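 CHO cells stably over-expressing ADRB2 were plated overnight at 37C, then dosed with compounds plus a stimulation mix containing 100uM IBMX and 25uM Ro-20-1724 for 0.5hr at room temperature. cAMP was measured by HTRF competition, 1hr.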

Beta-2 adrenergic receptor (Homo sapiens), sequence (P07550 whole entry, looked up): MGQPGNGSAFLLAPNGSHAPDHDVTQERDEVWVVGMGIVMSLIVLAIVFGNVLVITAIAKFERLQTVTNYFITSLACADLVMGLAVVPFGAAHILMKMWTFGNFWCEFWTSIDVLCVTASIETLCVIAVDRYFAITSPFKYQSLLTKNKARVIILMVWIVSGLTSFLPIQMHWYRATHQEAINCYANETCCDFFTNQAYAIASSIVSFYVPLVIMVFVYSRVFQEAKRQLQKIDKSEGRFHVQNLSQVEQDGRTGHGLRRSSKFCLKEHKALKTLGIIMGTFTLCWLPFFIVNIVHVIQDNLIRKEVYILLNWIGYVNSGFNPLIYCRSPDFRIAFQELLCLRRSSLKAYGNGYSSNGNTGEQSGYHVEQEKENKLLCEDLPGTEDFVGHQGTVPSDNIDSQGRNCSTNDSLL
Gonadotropin-releasing hormone receptor (Homo sapiens), sequence (P30968 whole entry, looked up): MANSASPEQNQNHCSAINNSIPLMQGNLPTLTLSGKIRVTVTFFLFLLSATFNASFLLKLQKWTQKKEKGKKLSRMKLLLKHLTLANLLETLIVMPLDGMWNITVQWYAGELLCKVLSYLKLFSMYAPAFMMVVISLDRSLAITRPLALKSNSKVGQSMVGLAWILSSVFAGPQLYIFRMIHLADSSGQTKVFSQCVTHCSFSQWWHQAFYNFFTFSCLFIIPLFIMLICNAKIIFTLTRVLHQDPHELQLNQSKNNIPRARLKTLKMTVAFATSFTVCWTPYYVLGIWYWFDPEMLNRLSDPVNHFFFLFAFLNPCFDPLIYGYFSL
5-hydroxytryptamine receptor 2A (Homo sapiens), sequence (P28223 whole entry, looked up): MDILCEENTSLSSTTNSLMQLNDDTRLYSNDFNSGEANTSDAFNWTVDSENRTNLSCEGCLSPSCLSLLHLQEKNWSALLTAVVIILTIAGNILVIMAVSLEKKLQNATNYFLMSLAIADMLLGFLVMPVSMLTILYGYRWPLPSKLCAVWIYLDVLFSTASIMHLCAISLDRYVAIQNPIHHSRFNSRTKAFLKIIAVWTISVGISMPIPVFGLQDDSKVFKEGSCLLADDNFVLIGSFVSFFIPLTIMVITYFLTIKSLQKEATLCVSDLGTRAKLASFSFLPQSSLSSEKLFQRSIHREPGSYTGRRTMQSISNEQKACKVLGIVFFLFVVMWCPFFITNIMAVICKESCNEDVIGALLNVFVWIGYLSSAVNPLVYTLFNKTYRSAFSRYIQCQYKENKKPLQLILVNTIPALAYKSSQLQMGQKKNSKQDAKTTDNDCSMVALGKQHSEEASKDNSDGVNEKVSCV
Muscarinic acetylcholine receptor M1 (Homo sapiens), sequence (P11229 whole entry, looked up): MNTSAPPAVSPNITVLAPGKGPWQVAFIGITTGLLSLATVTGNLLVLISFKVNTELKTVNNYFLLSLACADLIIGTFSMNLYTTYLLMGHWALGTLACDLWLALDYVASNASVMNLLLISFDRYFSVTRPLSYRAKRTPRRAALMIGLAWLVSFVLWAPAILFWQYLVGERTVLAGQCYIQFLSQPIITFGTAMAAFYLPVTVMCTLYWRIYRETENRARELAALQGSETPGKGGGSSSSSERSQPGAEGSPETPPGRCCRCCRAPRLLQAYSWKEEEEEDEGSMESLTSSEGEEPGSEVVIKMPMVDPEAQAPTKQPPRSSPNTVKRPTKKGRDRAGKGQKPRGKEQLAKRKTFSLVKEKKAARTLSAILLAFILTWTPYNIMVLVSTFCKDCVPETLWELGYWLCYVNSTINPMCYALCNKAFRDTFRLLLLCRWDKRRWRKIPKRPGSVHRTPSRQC
D(2) dopamine receptor (Homo sapiens), sequence (P14416 whole entry, looked up): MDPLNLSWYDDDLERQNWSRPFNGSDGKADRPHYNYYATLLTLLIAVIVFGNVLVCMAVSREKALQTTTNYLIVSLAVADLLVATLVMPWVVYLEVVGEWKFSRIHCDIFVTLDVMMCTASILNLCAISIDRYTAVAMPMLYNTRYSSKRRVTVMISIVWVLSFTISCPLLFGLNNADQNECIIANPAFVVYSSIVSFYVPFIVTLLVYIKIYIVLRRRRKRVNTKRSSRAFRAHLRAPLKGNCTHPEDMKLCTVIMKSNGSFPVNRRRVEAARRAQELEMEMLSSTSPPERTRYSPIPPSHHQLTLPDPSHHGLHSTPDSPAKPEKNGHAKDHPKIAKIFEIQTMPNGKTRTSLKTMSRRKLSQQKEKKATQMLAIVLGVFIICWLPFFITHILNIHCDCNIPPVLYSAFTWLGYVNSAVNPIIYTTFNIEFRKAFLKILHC
KiSS-1 receptor (Homo sapiens), sequence (Q969F8 whole entry, looked up): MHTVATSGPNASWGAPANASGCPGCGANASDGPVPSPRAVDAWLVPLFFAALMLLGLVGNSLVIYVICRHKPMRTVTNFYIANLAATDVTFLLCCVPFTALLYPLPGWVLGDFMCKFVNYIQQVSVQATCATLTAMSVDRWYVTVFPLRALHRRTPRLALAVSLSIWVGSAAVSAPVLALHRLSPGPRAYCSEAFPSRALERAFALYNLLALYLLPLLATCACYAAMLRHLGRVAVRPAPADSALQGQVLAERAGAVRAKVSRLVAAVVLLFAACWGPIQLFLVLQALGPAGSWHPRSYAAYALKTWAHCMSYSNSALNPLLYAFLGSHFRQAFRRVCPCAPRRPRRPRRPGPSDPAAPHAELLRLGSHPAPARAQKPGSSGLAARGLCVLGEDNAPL

Structure (SMILES)	Potency [1]	Potency [2]	Potency [3]	Potency [4]	Potency [5]	Potency [6]	Potency [7]	Potency [8]	Potency [9]	Potency [10]	Potency [11]	Potency [12]	Potency [13]	Potency [14]	Potency [15]	Potency [16]	Potency [17]	Potency [18]	Potency [19]
CCCCCCCCn1cc[n+](C)c1	inactive	inactive	inactive	inactive	inactive	inactive	inactive	inactive	inactive	inactive	inactive	9.41 µM (active) and 3.78 µM (active) and inactive	inactive	inactive	inactive	inactive	inactive	inactive	–
C1CC2OC2CC1C1CO1 (centres undefined)	inactive	inactive	inactive	inactive	inactive	inactive	inactive	inactive	inactive	inactive	–	inactive	inactive	inactive	–	inactive	inactive	inactive	inactive
O=C(O)Cc1ccccc1	–	inactive	inactive	–	–	inactive	inactive	inactive	–	inactive	inactive	266 nM (active) and inactive	inactive	inactive	inactive	inactive	inactive	inactive	–
CCC(=O)OC1(c2ccccc2)CCN(C)CC1	inactive	–	inactive	inactive	inactive	inactive	inactive	inactive	inactive	inactive	inactive	inactive	–	inactive	inactive	inactive	–	inactive	inactive
CN(C)C(=S)S	inactive	inactive	inactive	–	–	inactive	inactive and 8.08 µM (active)	inactive	–	inactive	inactive	inactive	inactive	–	–	inactive	inactive	inactive	inactive
OCC(Br)CBr (centres undefined)	inactive	inactive	inactive	inactive	inactive	inactive	inactive	–	inactive	inactive	inactive	inactive	inactive	inactive	inactive	inactive	inactive	inactive	–
Oc1cc(Cl)c(Cl)cc1Cl	inactive	inactive	inactive	–	–	inactive	40.5 µM (active) and inactive	inactive	–	inactive	inactive	–	inactive	–	inactive	inactive	inactive	inactive	–
COC(=O)[C@@H](N)CCCN/C(N)=N/[N+](=O)[O-]	inactive	–	inactive	inactive	inactive	inactive	–	–	inactive	inactive	inactive	inactive	inactive	inactive	inactive	inactive	inactive	inactive	–
